Compound activity deposited in PubChem by National Center for Advancing Translational Sciences (NCATS).
Giardia killer: Giardia lamblia killing | Giardia lamblia trophozoite viability | activity change, % at 7.66 µM, hits read low | 340,000 compounds, 0.15% hits | AID 540267; in the data active means activity change below about -80%; inconclusive means between about -30% and that limit;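 further: parasites exposed to compound for two days anaerobically before the ATP read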
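Giardia lamblia trophozoites (100 cells/well) were incubated with compounds for 48 h at 37 deg C under anaerobic conditions. Viability was read as ATP content by one-step luminescence after 15-30 min at room temperature.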
TDP1 cell CPT: DT40-hTDP1 cell growth loss with CPT; chicken DT40 Tdp1-/-;hTDP1 cells + 20 nM CPT, ATP luminescence, 48 h; Potency, µM (doses to about 46.2 µM), most hits filed as inhibitors; 420,000 compounds, 12% hits; further: nearly all actives have a fitted effect of over 55% in size
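Cell growth measured by CellTiter-Glo luminescence after a minimum 48 h, 37 C compound exposure with 20 nM CPT in Tdp1-knockout DT40 cells stably expressing hTDP1, seeded 400/well; qHTS titration format.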
DT40 TDP1 no CPT: qHTS for Inhibitors of human tyrosyl-DNA phosphodiesterase 1 (TDP1): qHTS in cells in absence of CPT | AID 686978, 2013 | Potency, µM (series often up to 46.2 µM), most hits filed as inhibitors | DT40 Tdp1-/- hTDP1 cells, no CPT, ATP luminescence, 48 h | 420,000 compounds, 15% hits; further: nearly all actives have a fitted effect of over 55% in size
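Stably hTDP1-transfected Tdp1-null chicken DT40 cells were treated with library compounds minus camptothecin and grown for at least 48 hr at 37 °C, after which cellular ATP was quantified by luminescence.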
ELG1 repair inh: ELG1-dependent DNA repair inhibition; HEK293T ELG1-luciferase reporter, luminescence, 16 h; DNA damage induced by 5-fluorouridine; Potency, µM (doses to about 46.1 µM), actives largely listed as inhibitors; 330,000 compounds, 2.3% hits; AID 504467; further: nearly all actives have a fitted effect of over 55% in size
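HEK293T cells expressing luciferase-tagged ELG1 (2,000/well) received 5-Fluorouridine plus compound or DMSO for 16 hr at 37 °C. Luciferase was read by ONE-Glo luminescence after 30 min at room temperature.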
TDP1 block: blocks human tyrosyl-DNA phosphodiesterase 1 | Potency, µM (top dose mostly 130 µM), most hits filed as inhibitors | recombinant TDP1, AlphaScreen DNA substrate cleavage | 350,000 compounds, 0.28% hits; further: nearly all actives have a fitted effect of over 40% in size
Target sequence (Q9NUW8 whole entry, looked up): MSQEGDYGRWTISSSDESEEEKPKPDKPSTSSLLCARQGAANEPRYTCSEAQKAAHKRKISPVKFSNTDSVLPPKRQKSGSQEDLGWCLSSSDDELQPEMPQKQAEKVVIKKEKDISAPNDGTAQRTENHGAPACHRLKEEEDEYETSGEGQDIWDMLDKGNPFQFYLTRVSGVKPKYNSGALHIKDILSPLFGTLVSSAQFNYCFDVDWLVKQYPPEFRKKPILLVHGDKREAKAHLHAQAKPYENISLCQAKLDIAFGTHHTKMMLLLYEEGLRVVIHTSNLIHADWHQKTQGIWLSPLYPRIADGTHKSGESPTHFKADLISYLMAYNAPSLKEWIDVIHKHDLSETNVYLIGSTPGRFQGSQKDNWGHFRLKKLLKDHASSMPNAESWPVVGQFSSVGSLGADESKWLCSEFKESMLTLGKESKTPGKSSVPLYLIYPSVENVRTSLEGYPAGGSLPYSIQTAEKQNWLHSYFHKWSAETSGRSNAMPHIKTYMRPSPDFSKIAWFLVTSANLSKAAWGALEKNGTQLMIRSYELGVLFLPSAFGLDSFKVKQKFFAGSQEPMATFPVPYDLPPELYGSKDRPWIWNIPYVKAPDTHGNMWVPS
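Steps: enzyme plus compound, 15 min RT; add biotin/phosphotyrosine-FITC oligonucleotide (15 nM final), react 5 min; add donor/acceptor beads (10 ug/ml final), 10 min; read AlphaScreen. Tdp1 at 1 nM final.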
IL1B secr inh: blocks inflammasome-driven IL-1 beta release. THP-1 LPS/ATP IL-1B secretion, AlphaLISA, 16 h; stronger effect = lower value. activity change, % at 57.5 µM. 360,000 compounds, 4.7% hits. AID 743279; in the data active means activity change below about -50%; inconclusive means mostly about -30% to -49%
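Secreted IL-1B measured by AlphaLISA bead assay after 16 h compound exposure of THP-1 cells; compounds (final up to 57.5 uM) added 1 h before LPS (250 ng/mL) and ATP (1.25 mM) stimulation; lower signal means less secretion.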
Numbers stand for hits; – = inactive; ? = inconclusive; · = no result shown; [ ] = dose if it differs, or a comment. This is a sample that favours compounds with a hit; in the whole collection about 19% have one here. Unless noted, the call rests on the fitted dose curve; in most records, active means well fitted curve in the direction sought with a large enough effect; inconclusive means small, poorly fitted or top-dose-only effect, or another doubt; inactive means no such curve, though single readings can be large; an effect the other way counts as inactive or inconclusive.

SMILES	Giardia killer	TDP1 cell CPT	DT40 TDP1 no CPT	ELG1 repair inh	TDP1 block	IL1B secr inh
CCC(C)(C(=O)NC1CCCC1)N(Cc1cccs1)C(=O)c1ccc2c(c1)OCO2 (stereo not given)	–	18µM	21µM	–	–	–
Cc1ccc(S(=O)(=O)Nc2cc(C)cn(Cc3ccccc3)c2=O)cc1	–	21µM	16µM	?	·	–
COc1ccc2cc(C(=O)NCc3ccc4c(c3)CCN4C(=O)c3ccc(C)cc3)[nH]c2c1	·	13µM	?	·	–	·
O=C(Cc1sc(Nc2ccccc2)nc1-c1ccccc1)NCc1ccccc1	–	16µM	?	?	–	-68
Cc1cc2c(cc1C)C(=O)C(=O)N2	–	?	?	·	·	–
CCOc1ccc(NC(=O)c2cn(-c3ccc(OCC)cc3)c(=O)c3cc(OC)c(OC)cc23)cc1	–	–	–	?	–	–
COc1cccc(/C=N/Nc2snc(SC)c2C#N)c1O	–	2.91µM	2.59µM	?	–	?
COc1ccc(NC(=O)CSc2nc(-c3ccco3)cc(C(F)(F)F)n2)c(OC)c1	·	–	–	·	–	·
Cc1ccc(/C([O-])=C(/C(=S)NCc2ccc3c(c2)OCO3)[n+]2ccc(N(C)C)cc2)c(C)c1	–	?	?	–	–	-68.2
NC(c1csc(NC(=O)Nc2ccccc2Cl)n1)C1CCCCC1 (stereo not given)	·	23.1µM	16.4µM	·	·	–
Cc1ccc(NC(=O)C2CCCN(c3nnc(C)c4c(C)n(-c5ccccc5)nc34)C2)cc1Cl (stereo not given)	·	11.6µM	4.11µM	·	–	·
COC(=O)[C@@H]1CCCN1Cc1ccc2c(c1)CN(Cc1cccn1-c1ccccn1)CCO2	·	–[9.04 µM]	–	·	·	·
O=C(c1cccc(S(=O)(=O)N2CCCc3ccccc32)c1)N1CCN(c2ccccc2)CC1	–	?	21µM	?	–	?
CC(C)CNC(=O)C1(C)CCCN1Cc1ccc(OC(F)(F)F)cc1 (stereo not given)	·	?	?	·	·	–
CCCS(=O)(=O)N1CC(=O)N(c2cccc(Cl)c2)C(C)(C(=O)NC2CCCCC2)C1 (stereo not given)	·	–	–	·	–	·
COc1ccc(OCC(O)CN2CCc3ccccc3C2)cc1 (stereo not given)	–	–	–	–	–	–
O=S(=O)(c1ccc(Br)cc1)N1CCn2cccc2C1c1ccc(Br)cc1 (stereo not given)	·	?	16µM	·	–	·
COc1cccc(NC(=O)c2ccccc2)c1	–	–	–	?	–	–
CC(C)CC(=O)N1CCN(C(=O)c2ccc(F)cc2)CC1	–	–	?	–	·	–
COc1cccc(NC2c3ccccc3C(=O)N2Cc2ccccc2Cl)c1 (stereo not given)	–	?	?	–	·	–
O=C(C1CCCN1S(=O)(=O)c1ccc(Cl)cc1)N1CCCCC1 (stereo not given)	–	–	–	–	–	–
COc1cccc(-n2nnc3c(=O)n(Cc4cccc(F)c4)cnc32)c1	–	?	–	–	–	-55
COc1cccc(C2CC(=O)Nc3c2c(=O)nc2c(C)cccn32)c1OC (stereo not given)	·	–	–	·	–	·
COc1cc([C@@H]2c3cc4c(cc3[C@H](O)C3COC(=O)[C@@H]32)OCO4)cc(OC)c1OC (stereo not given in full)	·	·	·	·	–	·
CCc1ccccc1NC(=O)Cn1c(=O)n(CCCS(=O)(=O)C2CCCCC2)c(=O)c2ccccc21	·	–	–	·	–	·
SMILES	Giardia killer	TDP1 cell CPT	DT40 TDP1 no CPT	ELG1 repair inh	TDP1 block	IL1B secr inh
C[C@@H]1CN([C@@H](C)CO)C(=O)c2cc(-c3ccccc3F)cnc2O[C@H]1CN(C)Cc1cccc(F)c1	·	?	23µM	·	·	–
Cc1cc(=O)n(Cc2c(F)cccc2Cl)c2c1c(C)nn2C	·	?	–	·	–	·
O=C1CC(c2ccccc2Br)c2cc3c(cc2N1)CCC3 (stereo not given)	·	·	·	?	–	·
CCOc1cccc(C(=O)Nc2cc(C)c(O)c(-c3nc4ncccc4o3)c2)c1	·	–	–	·	–	·
CN1C(=O)/C(=C\c2cc(N=Nc3ccccc3)ccc2O)SC1=S	–	21µM	23µM	–	–	–
CCn1cc(S(=O)(=O)c2cccc(C)c2)c(=O)c2cc(F)c(N3CCCC(C)C3)cc21 (stereo not given)	·	?	–	·	–	·
CN(Cc1ccccc1NS(=O)(=O)c1ccc2ccccc2c1)C1CCCCC1	–	?	21µM	–	–	–
C#Cc1cccc(Nc2nc(NCc3ccccc3OC)nc3ccsc23)c1	·	9.2µM	9.2µM	·	·	-71
Cc1ccc(C(=O)COC(=O)c2cc(-c3cccs3)nc3ccccc23)cc1	·	?	18µM	·	·	·
C=CCOCC/C=C1/c2ccccc2C(OC)C1C (stereo not given)	·	·	·	·	–[21 µM]	·
CCCNC(=O)C1CCC(Cn2c(=O)c3sccc3n(CC(=O)NCc3ccccc3)c2=O)CC1 (stereo not given)	·	–	–	·	–	·
COc1ccc(CNC(=O)/C=C/c2ccco2)cc1OC	–	–	–	–	–	–
COc1ccc(C(=O)N/N=C/c2ccc(OC)c(COc3ccc(F)cc3)c2)cc1	–	?	?	14.6µM	–	–
Cc1ccc2nc(SCC(=O)NCC3Cc4cccc(-c5nc(C)cnc5C)c4O3)[nH]c2c1 (stereo not given)	·	–[9.04 µM]	–	·	·	·
CCN1C=C(Cc2ccc(F)cc2)C2=C(C1)C(c1ccc(F)cc1)C(C#N)=C(N)O2 (stereo not given)	–	?	16µM	–	–	-103
C[n+]1ccc(/C=N/Nc2nc(Cl)c(C#N)c(Cl)c2Cl)cc1	–	?	?	?	–	-58.7
O=C1c2ccccc2C(=O)N1Nc1ccccc1	–	–	–	–	–	–
COc1ccc(C(=O)N2[C@@H](C(C)C)COc3cc(Br)ccc3S2(=O)=O)cc1	–	18.4µM	?	·	·	–
Cc1ccnc(NC(=O)Nc2ccc3c(c2)N(C)C(=O)CS3)c1	–	?	?	?	·	?
CCCCc1c(-c2ccccc2OC)ncn1CCc1cccc(F)c1	·	16µM	21µM	·	·	–
Cc1cc(=O)n(CC(=O)N2CCN(c3ccccc3F)CC2)c2c1c(C)nn2C	·	16µM	8.2µM	·	–	·
Cc1ccc(C(O)(c2ccccc2)c2ccccc2C(C)N(C)C)c(C)c1 (stereo not given)	–	?	18µM	–	–	-68
COc1cc(NC(=O)Nc2nc(C(N)Cc3ccc(C(F)(F)F)cc3)cs2)cc(OC)c1OC (stereo not given)	·	12µM	12µM	·	·	–
Cc1ccc(OCC(=O)NCC(=O)OCc2cc(=O)n3nc(C(C)C)sc3n2)cc1	·	–	–	·	–	·
Cc1cc(=O)n2[nH]cc(-c3ccccc3)c2n1	–	?	?	–	–	–
